The entries come from a sample that favours hits as a whole.
Luciferase inh: blocks Photinus pyralis firefly luciferase activity; Potency, µM (highest dose often 57.1 µM), inactives show top-dose activity change, negative = inhibition, most hits filed as inhibitors; purified firefly luciferase, luminescence, 8 min; 72,000 compounds, 2.2% hits; P08659; note: potency is the fitted concentration of half-maximal effect; % is set by controls: 0 for no effect and ±100 for the full control effect; nearly all actives have a fitted effect of over 40% in size
Target sequence (P08659 whole entry, looked up): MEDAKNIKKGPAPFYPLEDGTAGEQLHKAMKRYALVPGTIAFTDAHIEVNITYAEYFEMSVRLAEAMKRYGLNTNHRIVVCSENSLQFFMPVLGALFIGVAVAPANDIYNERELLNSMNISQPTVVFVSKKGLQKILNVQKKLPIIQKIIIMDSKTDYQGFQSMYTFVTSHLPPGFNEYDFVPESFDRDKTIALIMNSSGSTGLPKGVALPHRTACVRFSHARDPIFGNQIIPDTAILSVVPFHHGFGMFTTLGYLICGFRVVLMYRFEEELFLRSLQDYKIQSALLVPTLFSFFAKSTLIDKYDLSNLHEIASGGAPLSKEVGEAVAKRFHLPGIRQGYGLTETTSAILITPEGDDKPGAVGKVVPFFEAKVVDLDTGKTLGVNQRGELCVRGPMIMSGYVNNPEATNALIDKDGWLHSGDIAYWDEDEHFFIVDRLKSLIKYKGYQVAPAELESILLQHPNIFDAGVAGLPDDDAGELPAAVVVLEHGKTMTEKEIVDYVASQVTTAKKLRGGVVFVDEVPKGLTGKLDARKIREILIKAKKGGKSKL
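qHTS concentration-response profiling: light output of P. pyralis luciferase with luciferin and 10 uM ATP, imidazole buffer pH 7.2. Read by luminescence after 8-min room-temperature incubation.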
p53ts 39C tox: p53ts cell cytotoxicity, nonpermissive temperature; H1299-p53A138V viability at 39C, ATP luminescence, 24 h; Potency, µM (doses to about 46.1 µM), without a hit: at the top dose activity change, negative = cell killing, hits mostly cytotoxic; 130,000 compounds, 1.5% hits; note: potency is the fitted concentration of half-maximal effect; % is set by controls: 0 for no effect and ±100 for the full control effect; nearly all actives have a fitted effect of over 55% in size
IkB sig inh: IkB pathway inhibition in ABC-DLBCL cells. ABC-DLBCL IkBa-CBG/CBR dual luciferase ratio, 4 h; response scale: scaled: untreated 0%, proteasome inhibitor 100%. Potency, µM (titrated, usually from 57.1 µM), for the others: at the highest dose IkBa stabilization activation. 110,000 compounds, 0.04% hits; active = well fitted curve in the direction sought with a large enough effect in the signal ratio, not every such curve was filed as active; inconclusive = small, poorly fitted or top-dose-only effect, or a change in a side signal; the % refers to the signal ratio;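 note: potency is the fitted concentration of half-maximal effect; the direction sought is a rising ratio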
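Curves were fitted separately to fusion (green), unfused (red) and ratio luminescence, then classed by r2, magnitude and activity. Cells: OCI-Ly3, 4 h compound plus doxycycline at 37C; 10 uM MG-132 defined full response.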
p53ts 32C tox: cytotoxicity in p53ts cells at permissive temperature | H1299-p53A138V at 32C, ATP luminescence viability, 24 h | Potency, µM (top dose mostly 46.1 µM), for inactives: at the top dose activity change, negative = cytotoxicity, usual class: cytotoxic | 130,000 compounds, 0.93% hits | AID 924;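 note: potency is the fitted concentration of half-maximal effect; 0% = DMSO and -100% = full killing by reference compound; nearly all actives have a fitted effect of over 55% in size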
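Viability by ATPlite luminescence after 24 h compound treatment (up to 46 uM) at the permissive 32C. Cells are H1299 carrying p53 A138V. Scale runs from DMSO basal to 100 uM tamoxifen as full kill; AC50 from Hill fits.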
IMPase cell inh: cell-permeable inhibitors of inositol monophosphatase (IMPase) | CHO-M1 cells, IP1 accumulation, HTRF TR-FRET ratio | inhibition (IP1 accumulation), % at 46.1 µM | 120,000 tested, under 10 active; active = well fitted curve in the direction sought with a large enough effect in the signal ratio, not every such curve was filed as active; inconclusive = small, poorly fitted or top-dose-only effect, or a change in a side signal; inactive = no such curve, though single readings can be large or run the other way; the % refers to the signal ratio;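 note: cells stimulated with carbachol in lithium chloride buffer; plate controls were DMSO basal wells for no effect and reference inhibitor wells for full effect; higher means more IMPase inhibition seen as more IP1 and lower FRET ratio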
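In this qHTS, compounds (final up to 46 uM) act on CHO-M1 cells that are then activated through the M1 receptor with carbachol, in pH 7.4 buffer containing 50 mM LiCl, for 30 min. IP1 accumulation is quantified by the IP-One immunoassay.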
Hsp90 Hop PPI: changes Hsp90-Hop TPR2A binding signal, up or down; AlphaScreen TPR2A-His6 binding biotin-Hsp90 C-terminal peptide; Potency, µM (series often up to 57 µM), without a hit: at the top dose activity change, negative = inhibition; 71,000 compounds, 0.44% hits; AID 595; active = well fitted curve in either direction with a large enough effect; inconclusive = small, poorly fitted or top-dose-only effect, or another doubt; note: potency is the fitted concentration of half-maximal effect; % is set by controls: 0 for no effect and ±100 for the full control effect
Numbers without * were called inactive; ? = inconclusive; nt = no result shown; [ ] = another dose, or the depositor's remark. Unless noted, calls come from the whole dose curve; as a rule, active = well fitted curve in the direction sought with a large enough effect; inconclusive = small, poorly fitted or top-dose-only effect, or another doubt; inactive = no such curve, though single readings can be large; an effect the other way counts as inactive or inconclusive.

SMILES	Luciferase inh	p53ts 39C tox	IkB sig inh	p53ts 32C tox	IMPase cell inh	Hsp90 Hop PPI
COc1ccc(-c2cc(C(=O)Oc3ccc(C)cc3)c3ccccc3n2)cc1	nt	?	-1%	-25%	-6	nt
CCCC(=O)N(C)c1nnc(-c2ccc(OC)cc2)s1	16µM*	?	-2%	?	-4	3%
CN1CCc2cccc3c2[C@H]1Cc1ccc(O)c(O)c1-3	-5%	6.3µM*	7%	25µM*	3	-9%
CC(C)OCc1cc(CN2CCN(c3cccc(C(F)(F)F)c3)CC2)c(O)c2ncccc12	nt	16µM*	11%	-18%	nt	nt
O=C(Nc1cccnc1)c1ccc(Oc2ccccc2)cc1	13µM*	?	4%	?	-2	-1%
C=CCSc1nnc(-c2ccc(Cl)cc2Cl)o1	7.9µM*	-24%	-1%	?	-5	?
Cn1nnc2c(N3CCN(c4ccccc4Cl)CC3)ncnc21	nt	8%	1%	4%	nt	nt
CCN1c2ccccc2-c2nc3ccccc3n2C1c1ccco1 (stereo not given)	nt	nt	nt	nt	-6	nt
COc1cccc(C(=O)Nc2ccc(C(=O)O)cc2)c1	-11%	-1%	11%	10%	1	-2%
Cc1cccc(C)c1Nc1nc2ccccc2o1	-2%	-14%	2%	0%	-2	0%
COc1cc2c(cc1OC)C(COc1ccccc1OC)N(C(=O)COc1ccc(Cl)cc1)CC2 (stereo not given)	nt	-19%	?	1%	nt	nt
O=C(Nc1ccncc1)c1ccc2c(c1)OCCO2	?	-24%	6%	?	8	-3%
COc1cccc(C(=O)COC(=O)C(C)N2C(=O)c3ccccc3C2=O)c1 (stereo not given)	1%	11%	0%	-3%	6	3%[11 µM]
O=C1/C(=C/Nc2ccc3c(c2)OCO3)CCc2ccccc21	0.63µM*	6.3µM*	?	4µM*	3	6%
CN(C)c1ccc(/C=C(\C#N)c2nc3ccccc3c(=O)[nH]2)cc1	nt	0.32µM*	?	0.32µM*	-8	nt
CC(C)=CCc1c(O)cc2oc(C)cc(=O)c2c1O	nt	-19%	nt	5%	nt	nt
C=C(C)CN(CC#N)CC(=C)C	0%[11.4 µM]	-20%[9.22 µM]	1%[11.4 µM]	0%[9.22 µM]	nt	0%[11 µM]
COc1ccc(OC)c2sc(N3CCN(c4ccccc4)CC3)nc12	25µM*	-28%	4%	-24%	nt	0%
COc1ccccc1Nc1nn2c(=O)c3ccc(C(=O)NCc4cccs4)cc3nc2s1	nt	10µM*	?	3.2µM*	nt	nt
Cc1ccc(C(=O)Nc2ccc3c(c2)CCC3)o1	nt	?	nt	13µM*	?	nt
Nc1c(Br)cc2oc(-c3ccccc3)nc2c1Br	-13%[25.5 µM]	4%	nt	nt	1	nt
COc1ccc2cnn(-c3ccc(C)cc3)c(=O)c2c1OC	nt	nt	nt	nt	-4	nt
CCc1ccc(-c2cn3nc(C)c(C)nc3n2)cc1	1µM*	nt	nt	nt	-2	nt
CCCCN(CC)C(=O)CSc1nc2n[nH]c(C)c2c(=N)n1-c1ccc(CC)cc1	nt	-13%	?	0%	nt	nt
Cc1ccc(CNS(=O)(=O)c2cc(C(=O)Nc3cccc(C(F)(F)F)c3)ccc2F)cc1	nt	13µM*	?	-18%	nt	nt
SMILES	Luciferase inh	p53ts 39C tox	IkB sig inh	p53ts 32C tox	IMPase cell inh	Hsp90 Hop PPI
COc1ccc(-c2cc3ccc(O)c(CN4CCCC4)c3oc2=O)cc1OC	nt	0%	0%	-9%	nt	nt
c1ccc(-c2nc(-c3ccncc3)no2)cc1	-24%	-17%	2%	-21%	11	2%
COc1cccc2oc(-c3ccc(O)cc3)cc(=O)c12	?	7.9µM*	2%[11.4 µM]	6.3µM*	2	-1%
COc1cccc(-c2cc(=O)c3ccc(OC)cc3o2)c1	nt	-16%	nt	-12%	nt	nt
Cc1cc(N2CCN(C)CC2)nc2ccc(NC(=O)Nc3ccccc3Cl)cc12	nt	13µM*	?	10µM*	nt	nt
Cc1ccc2nc(-c3cccnc3)c(Nc3ccc(C(C)C)cc3)n2c1	nt	-13%	3%	3%	13	nt
CCCOCc1cc(CN2CCN(c3ccccc3OC)CC2)c(O)c2ncccc12	nt	10µM*	?	16µM*	nt	nt
Clc1ccc(-c2nnc(SCc3ccon3)o2)c(Cl)c1	7.9µM*	10µM*	-1%	10µM*	-5	6%
COc1ccc(NC(=O)Nc2sc3nc4n(c(=O)c3c2C)CCC(C)CC4)cc1OC (stereo not given)	nt	-9%	1%	5%	nt	nt
O=C(Nc1nc(-c2nc3ccccc3s2)cs1)C1CC1	5µM*	?	-4%	?	3	0%
COc1cccc(C(=O)Nc2ccc(C)cc2)c1	10µM*	16µM*	?	16µM*	4	3%
COc1ccc(-n2nc(C(=O)NCC(=O)N3CCN(c4ccccn4)CC3)c3ccccc3c2=O)cc1	3.2µM*	13µM*	0%	13µM*	3	-1%
Cc1ccc(Cl)cc1NS(=O)(=O)c1ccc2oc(=O)c3ncn(C)c3c2c1	nt	20µM*	7%	?	nt	nt
Cn1cnc(S(=O)(=O)N2CCC(C(=O)N3CCN(c4ccc(Cl)cc4)CC3)CC2)c1	nt	-8%	1%	-3%	nt	nt
COc1cccc(NC(=O)c2nn(-c3ccc(C)cc3)c(=O)n(C)c2=O)c1	nt	-21%	?	-6%	nt	nt
CC(C)c1nn2c(=O)cc(COC(=O)c3cccc(NC(=O)c4ccccc4F)c3)nc2s1	nt	1%	?	-2%	nt	nt
O=C(Nc1ncc(Cc2ccccc2)s1)C1CCCO1 (stereo not given)	10µM*	?	?	?	0	-1%
C[N+](C)(C)CCC(=O)c1cccc2ccccc12	0%	16µM*	?	13µM*	5	-7%
CCOc1ccccc1N1CCN(Cc2cccc(OC)c2O)CC1	1%	0%	?	-4%	4	-5%
COc1cccc(CN(C(=O)c2oc3cc(C)ccc3c2C)C2CCS(=O)(=O)C2)c1 (stereo not given)	nt	1%	?	10%	nt	nt
Cc1nnc(Sc2c(N)n(C)c(=O)n(C)c2=O)s1	nt	nt	nt	nt	-3	nt
c1ccc(-c2ccc(-c3nc(-c4cccnc4)no3)cc2)cc1	3.2µM*	-28%	-3%	?	0	7%
CC(=O)OCC(=O)NCc1ccc2c(c1)OCO2	1%	14%	1%	4%	2	-3%
CC(C)n1c2ccccc2c2nc3ccccc3nc21	-5%	-2%	-2%	3%	-4	32µM*

Screens deposited in PubChem by National Center for Advancing Translational Sciences (NCATS).
